Screening data (PubChem BioAssay)
AmpC inh detg = qHTS Inhibitors of AmpC Beta-Lactamase (assay with detergent); 370,000 tested, 0.041% active; AmpC hydrolysis of nitrocefin, absorbance 480 nm, 0.01% Triton; P00811; Potency, µM (titrated, usually from 114 µM), without a hit: top-dose activity change, negative = inhibition, most hits filed as inhibitors;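 also: 0% = no-compound wells and -100% = no-enzyme wells; nearly all actives have a fitted effect of over 25% in size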
Target sequence (P00811 whole entry, looked up): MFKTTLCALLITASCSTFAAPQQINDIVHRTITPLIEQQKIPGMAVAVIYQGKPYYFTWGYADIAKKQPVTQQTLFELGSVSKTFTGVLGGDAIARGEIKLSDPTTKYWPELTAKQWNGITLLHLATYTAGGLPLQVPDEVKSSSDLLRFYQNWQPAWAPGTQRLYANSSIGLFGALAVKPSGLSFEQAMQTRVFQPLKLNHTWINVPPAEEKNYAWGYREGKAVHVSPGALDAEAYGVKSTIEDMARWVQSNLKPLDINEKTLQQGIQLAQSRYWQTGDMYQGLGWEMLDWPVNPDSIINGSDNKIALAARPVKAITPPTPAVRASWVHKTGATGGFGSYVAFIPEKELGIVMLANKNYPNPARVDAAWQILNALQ
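20 mM phosphate pH 7.0 + 0.01% (detergent screen) or 0.0001% Triton X-100; 5.3 nM AmpC reagent; cpd preinc 15 min RT; nitrocefin (800 uM stock) to start; A480 q20 s × 4 min; Activity was normalised to no-enzyme and no-compound control wells.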
AmpC inh no detg = qHTS Inhibitors of AmpC Beta-Lactamase (assay without detergent); Potency, µM (series often up to 57.1 µM), without a hit: at the top dose activity change, negative = inhibition, usual class: inhibitors; 330,000 tested, 0.52% active; P00811; AmpC nitrocefin hydrolysis, absorbance 480 nm, 0.0001% Triton;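 also: plate controls were no compound for no effect and no enzyme for full effect; nearly all actives have a fitted effect of over 20% in size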
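AmpC (5.3 nM in the dispensed reagent) in 20 mM phosphate pH 7.0 with 0.01% (detergent screen) or 0.0001% Triton X-100 was preincubated with compounds for 15 min at room temperature. Nitrocefin was then added from an 800 uM solution, and hydrolysis was followed at 480 nm.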
Sm TGR block = qHTS Assay for the Inhibitors of Schistosoma Mansoni Peroxiredoxins; AID 485364, 2010; purified TGR, DTNB reduction, TNB absorbance 405 nm; Schistosoma mansoni thioredoxin glutathione reductase (TGR), Q962Y6; 360,000 tested, 3% active; Potency, µM (titrated, usually from 114 µM), without a hit: at the top dose activity change, negative = inhibition, hits mostly inhibitors; also: nearly all actives have a fitted effect of over 60% in size
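TGR 20 nM + NADPH 100 uM (dispensed conc.), cpd preinc 15 min RT; start with NADPH (500 uM addition) then DTNB (15 mM addition). Kinetic TNB absorbance, 405 nm filter. Four-parameter Hill fit across titration.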
Numbers without * were called inactive; ? = inconclusive; . = no result given; [ ] = another dose, or the depositor's remark. Hits are enriched below; roughly 3.3% of the tested compounds scored in any of these assays. Calls follow the shape of the dose curve; as a rule, active = well fitted curve in the direction sought with a large enough effect; inconclusive = small, poorly fitted or top-dose-only effect, or another doubt; inactive = no such curve, though single readings can be large; an effect the other way counts as inactive or inconclusive. Unless noted, % is scaled to controls: 0 for no effect and ±100 for the full control effect; potency is read from the fitted curve at half-maximal effect.

SMILES	AmpC inh detg	AmpC inh no detg	Sm TGR block
C=CCOc1ccc(C2c3c(oc4ccccc4c3=O)C(=O)N2CCCN2CCOCC2)cc1 (configuration not stated)	?	109%	?
Cc1ccc(CNC(=O)c2cnc(N(C)C)nc2)cc1	-5%	.	-7%
O=C1/C(=C/c2ccncc2)SC(=S)N1N1CCOCC1	-9%	2%	0.89µM*
COc1ccccc1CN(Cc1cc2cc3c(cc2[nH]c1=O)OCCO3)Cc1nnnn1Cc1ccco1	-4%	-19%	?
CS(=O)(=O)N(CC(=O)NCCSCc1ccccc1)c1ccccc1F	0%	18%	-25%
Cc1ccc(Cl)cc1N1CCN(C(=O)c2ccc(CS(=O)(=O)c3ccc(Br)cc3)o2)CC1	-2%	.	2%
CC(C)n1c(NCCO)nc2ccccc21	-2%	-7%	8%
Cc1cc(C)c(NC(=O)/C=C\C(=O)O)c(Cl)c1	-9%	-13%	35µM*
Cc1oc(-c2ccc(C(=O)NCc3ccc(Cl)cc3)cc2)nc1CS(=O)(=O)c1ccccc1	-3%	.	?
O=C(c1sc2ccccc2c1Cl)N(Cc1ccco1)C1CCS(=O)(=O)C1 (configuration not stated)	?	42%	32µM*
Cc1ccc(C)c2[nH]c(=O)c(CN(CC3CCCO3)C(=S)NCc3ccco3)cc12 (configuration not stated)	0%	106%	28µM*
COC(=O)c1[nH]c(C)c(/C(O)=C2\C(=O)C(=O)N(CCN(C)C)C2c2ccc(C)o2)c1C (configuration not stated)	?	1%	32µM*
Cc1nnc(NC(=O)c2ccc(Br)o2)s1	?	-9%	8%
Cc1ccc(CNC(=O)CS(=O)Cc2nc(-c3ccccc3C)oc2C)cc1 (configuration not stated)	?	55%	45µM*
COc1ccc(Cl)cc1C(=O)Nc1ccc(Br)c(C)n1	1%	-23%	.
CNS(=O)(=O)c1ccc(OC)c(-c2nnc3c4ccccc4c(C)nn23)c1	24%	-4%	9%
CCOc1ccc(-c2csc(NC(=O)c3cccc(N4C(=O)CCC4=O)c3)n2)cc1	6%	1%	7%
CC(=O)Nc1ccc(S(=O)(=O)N2CCN(S(=O)(=O)N3CCC(C)CC3)CC2)cc1	2%	108%	4%
CC(=O)c1ccc(NC(=O)CSc2nc(C3CCCC3)nc3c2c(=O)n(C)c(=O)n3C)cc1	11%	.	-1%
O=C(NCc1ccccc1)C1=C[C@@H](c2ccccc2)C[C@@H](OCc2ccc(CO)cc2)O1	1%	-33%	50µM*
COc1ccccc1NC(=O)c1ccccc1C(=O)N(C)Cc1ccccc1	.	-7%	.
O=C(Nc1cccc(S(=O)(=O)NC2=NCCC2)c1)c1cc(-c2ccco2)nc2ccccc12	-1%	-57%	18µM*
CC1C(=O)N2CCCc3cc(NC(=O)COc4ccc(Cl)cc4)cc1c32 (configuration not stated)	?	?	-9%
CCC(=O)N1c2ccc(S(=O)(=O)CCC(=O)N3CCN(c4ccccc4F)CC3)cc2CC1C (configuration not stated)	-7%	92%	22µM*
COc1ccc(CNC(=O)c2cc3c(=O)oc4ccc(C)cc4c3s2)c(OC)c1	13%	.	10%
SMILES	AmpC inh detg	AmpC inh no detg	Sm TGR block
CCOc1ccccc1NC(=O)CSc1nnc(CNC(=O)c2cc(OC)c(OC)c(OC)c2)o1	-2%	56%	-12%
COCCN1CCc2nc(SCC(=O)Nc3ccc(Br)cc3)[nH]c(=O)c2C1	20%	.	-10%
COc1ccc(COC(=O)C2=C(C)NC(=O)NC2c2cccc(Br)c2)cc1 (configuration not stated)	-14%	-29%	0%
COc1ccc(CCNC(=O)C(=O)NCC(c2cccs2)S(=O)(=O)c2ccc(C)cc2)cc1 (configuration not stated)	-1%	.	-20%
CCOc1ccc(C(C)=O)cc1N1C(=O)C2C(C1=O)C1C=CC2C12CC2 (configuration not stated)	3%	11%	?
CCn1c(CNS(=O)(=O)c2ccc(Br)cc2)nnc1SC	0%	-8%	3.5µM*
